PubChem BioAssay AID1259418 (Broad Institute, 2018)
Hit rate of the full screen: of about 3,400 compounds, about 840 (25%) were called active. Roughly 11% stayed inconclusive and do not appear here. The list is a sample of the results. Potency and affinity values are given separately. Values without a mark were called inactive.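 Rule for the calls: active = fitted half-maximal concentration of signal decrease at or below twice the sample's top tested concentration; inconclusive = flat curve between -70 and -30 percent, or poor fit; inactive = flat within 30 percent, signal rise, or potency above limit.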

Test: inhibitors of Toxoplasma growth in IFN-γ-primed HeLa – cell-based, ME49Luc, luciferase, 72 h, dose response (AID 1259418)
Settings: T. gondii ME49Luc in IFN-y HeLa, stronger effect = lower value, -100% = high-dose IFN-γ control wells; at 19.5 µM unless noted

| SMILES | max activity |
| --- | --- |
| Cc1ccc(-c2coc(-c3ccc(NC(=O)Nc4ccc5c(c4)OCO5)cc3)n2)c(C)c1 | 49.1% |
| Cc1ccc(C(=O)N2CCC3(CC2)Nc2cc(F)ccc2-n2cccc23)cc1 | 6.63% [at 0.16 µM] |
| CSc1ccc(CNC(=O)COc2nc(C)nc3ccccc23)cc1 | -10.1% [at 5 µM] |
| CCOc1ccc(NC(=O)N2CCc3nc(-c4cccc(OC)c4)sc3C2)cc1 | 6.38% |
| COc1ccc(-c2nc(Cn3nnc(-c4nc(-c5ccc(F)cc5)no4)c3C)c(C)o2)cc1 | -9.56% [at 5 µM] |
| COc1ccc(-c2nc(NCCc3ccccc3)c3ccccc3n2)cc1 | -16% [at 10 µM] |
| COc1ccc(-c2nc(NCCc3cc(OC)ccc3OC)c3ccccc3n2)cc1 | 10.1% |
| CCOC(=O)C1CCN(c2nc(-c3ccc(OC)cc3)nc3ccccc23)CC1 | -8.44% [at 0.68 µM] |
| Cc1nc(-c2ccc(C(=O)N3CCC(C)CC3)cc2)cs1 | 19% |
| COc1ccc(Cl)cc1NC(=O)CN1CCC2(CC1)N=C(c1cccc(F)c1)C(=O)N2 | 7.5% [at 5 µM] |
| CCOc1ccc(C(=O)N2CCC3(CC2)Nc2cc(OC)ccc2-n2cccc23)cc1 | 8.9% |
| COc1ccc(NC(=O)COc2nc(C)nc3ccccc23)c(OC)c1 | 17.4% [at 0.16 µM] |
| Cc1ccc(CN2CC3CN(Cc4cccc(F)c4)CC3C2)s1 (stereo not drawn) | 10.1% |
| O=S(=O)(c1ccc(F)cc1)N1C[C@@H]2N[C@H](C1)C2c1ccc(/C=C/c2ccccc2)cc1 (stereo partly drawn) | 26.3% |
| COc1ccc(OC)c(NC(=O)Nc2ccc(-c3nc(-c4cc(C)ccc4C)co3)cc2)c1 | -12.9% [at 0.35 µM] |
| Cc1nc(OCC(=O)Nc2ccccc2C(F)(F)F)c2ccccc2n1 | 21.7% [at 0.16 µM] |
| CCN1CCO[C@@H]2CN(C(=O)CC3Cc4ccccc4C3)C[C@@H]2C1 | 43.5% |
| Cc1ccc(C(=O)Nc2ccc3c(c2)CCC(=O)N3)c(C)c1 | 42% |
| Cc1ccc(CC(=O)Nc2ccc3c(c2)CCC(=O)N3)cc1 | 7.74% |
| O=C1CCc2cc(NC(=O)C(F)(F)F)ccc2N1 | -12.7% [at 2.6 µM] |
| O=C1CCc2cc(NC(=O)c3ccc(C(F)(F)F)cc3)ccc2N1 | -7.37% [at 1.35 µM] |
| O=C1CCc2cc(NC(=O)c3ccc(OC(F)(F)F)cc3)ccc2N1 | -8.43% [at 0.35 µM] |
| Cc1ccc(C)c(C(=O)Nc2ccc3c(c2)CCC(=O)N3)c1 | -6.43% [at 1.35 µM] |
| CC(C)N1CCN(CC#N)C2(CCN(C(=O)c3ccc[nH]3)C2)C1=O (stereo not drawn) | 43.6% |
| COc1ccc(CC(=O)Nc2ccc(-c3nc(-c4ccccc4)co3)cc2)cc1 | -7.29% [at 1.35 µM] |

| SMILES | max activity |
| --- | --- |
| CCOc1ccccc1-c1nc(CN(c2ccc(OC)cc2)S(=O)(=O)c2ccccc2)c(C)o1 | 7.8% |
| O=C(Cn1c(=O)c(S(=O)(=O)c2ccccc2)cc2ccccc21)N1CCCC1 | -8.97% [at 0.16 µM] |
| COc1ccc(-c2nc(Nc3cc(C)ccc3OC)c3ccccc3n2)cc1 | 19.6% |
| Cc1ccc(CC(=O)Nc2ccc(-c3nc(-c4ccccc4)co3)cc2)cc1 | 9.88% [at 5 µM] |
| O=C(CC1Nc2c3ccccc3nc(=S)n2C1=O)NCCc1ccc(Cl)cc1 (stereo not drawn) | -20.4% [at 0.16 µM] |
| CCOC(=O)C(=O)Nc1ccc(-c2nc(-c3cc(C)ccc3C)co2)cc1 | 15.3% [at 0.16 µM] |
| COc1cc(OC)c(NC(=O)Nc2ccc(-c3nc(-c4ccc(C)cc4)co3)cc2)cc1Cl | 86.6% |
| Cc1ccc(C(=O)Nc2ccc(N3CCC(C(N)=O)(N4CCCCC4)CC3)c(C(=O)O)c2)cc1 | 15% [at 2.6 µM] |
| NC(=O)C1(N2CCCCC2)CCN(c2ccc(NC(=O)c3ccccc3F)cc2C(=O)O)CC1 | -16.3% [at 0.35 µM] |
| CCOC(=O)C1CCC(CNC(=O)Nc2ccc(-c3nc(-c4ccc(C)cc4C)co3)cc2)CC1 (stereo not drawn) | -7.93% [at 0.35 µM] |
| COc1cc(NC(=O)CN2CCC3(CC2)N=C(c2cccc(F)c2)C(=O)N3)cc(OC)c1 | -16.9% |
| Cc1ccc(-c2coc(-c3ccc(NC(=O)Nc4ccc(C)c(F)c4)cc3)n2)c(C)c1 | 14.2% |
| COc1ccc(-c2nc(Cn3c(=O)c4c(C)cc(C)nc4n(-c4ccccc4)c3=O)c(C)o2)cc1 | -4.82% [at 10 µM] |
| COc1cccc(NC(=O)CN2CCC3(CC2)N=C(c2ccc(F)cc2)C(=O)N3)c1 | -15.6% [at 0.68 µM] |
| COc1cccc(C(=O)Nc2ccc(-c3nc(-c4ccc(C)cc4)co3)cc2)c1 | 73.1% |
| COc1cccc(C(=O)Nc2ccc(-c3nc(-c4ccccc4)co3)cc2)c1 | -14.9% [at 10 µM] |
| CCOc1ccc(-c2nc3c(s2)CN(S(=O)(=O)c2ccc(C(C)C)cc2)CC3)cc1 | 12.8% |
| O=C(CC1N=C2c3ccccc3N=C(SCc3cc(=O)n4cc(Cl)ccc4n3)N2C1=O)NCc1ccco1 (stereo not drawn) | 13% [at 10 µM] |
| Cc1ccc(C(=O)Nc2c(C(=O)N3CCCC3)[nH]c3ccccc23)cc1 | 14.8% [at 2.6 µM] |
| O=C(Cc1ccc(F)cc1)N1CCC2(CC1)Nc1ccc(Cl)cc1-n1cccc12 | -6.77% [at 5 µM] |
| COc1ccc2c(c1)NC1(CCN(C(=O)Cc3ccc(Cl)cc3)CC1)c1cccn1-2 | 7.11% [at 10 µM] |
| CN(C)C(=O)COCc1cncc2c1CCN(c1ccccn1)C2 | 11.3% [at 10 µM] |
| CCc1nc(OCC(=O)Nc2cccc(SC)c2)c2ccccc2n1 | 9.62% [at 0.16 µM] |
| CCN1C(=O)CCc2cc(NC(=O)CC(C)C)ccc21 | 6.42% [at 0.35 µM] |
| O=C(C[C@H]1CC[C@H]2[C@@H](COC[C@@H](O)CN2S(=O)(=O)c2ccccc2F)O1)N1CCC(Cc2ccccc2)CC1 | 25.4% [at 10 µM] |

| SMILES | max activity |
| --- | --- |
| O=C(C[C@@H]1CC[C@H]2[C@@H](COC[C@H](O)CN2Cc2ccc(Oc3ccccc3)cc2)O1)N1CCN(c2ccccc2)CC1 | 16% [at 10 µM] |
| O=C(C[C@@H]1CC[C@@H]2[C@H](COC[C@H](O)CN2Cc2ccc3c(c2)OCO3)O1)N1CCCCC1 | 28.4% |
| O=C(C[C@H]1CC[C@@H]2[C@H](COC[C@H](O)CN2C(=O)c2cc(Cl)cc(Cl)c2)O1)N1CCc2ccccc2C1 | -23.1% |
| COc1ccccc1-c1nc(Cn2nnc(-c3nc(-c4cccc(C)c4)no3)c2C)c(C)o1 | 6.08% [at 0.35 µM] |
| CCOc1ccc(-c2nc3c([nH]2)c(=O)n(C)c(=O)n3C)cc1OC | 30.3% [at 10 µM] |
| CC1=NN(C2CCS(=O)(=O)C2)C(=O)C1(Sc1ccccc1)Sc1ccccc1 (stereo not drawn) | -15.9% [at 10 µM] |
| COc1ccc(CC(=O)Nc2ccc(-c3nc(-c4ccc(C)cc4C)co3)cc2)cc1 | 23.3% [at 0.68 µM] |
| CN1CCN(Cc2cnc3n2CCN(CC2CCOCC2)C3)CC1 | 10.5% |
| O=C(C[C@H]1CC[C@@H]2[C@H](COC[C@H](O)CN2Cc2cc(F)ccc2F)O1)NCc1ccc(Oc2ccccc2)cc1 | 17.5% [at 5 µM] |
| O=C(C[C@H]1CC[C@H]2[C@@H](COC[C@H](O)CN2Cc2cc(F)ccc2F)O1)NCc1ccc(Oc2ccccc2)cc1 | 17.6% [at 2.6 µM] |
| Cc1ccc(C)c(NC(=O)CN2CCC3(CC2)N=C(c2ccc(F)cc2)C(=O)N3)c1 | 21.8% [at 10 µM] |
| Cc1cccc(-c2nc(CSc3nc4c(c(=O)[nH]3)CN(C(C)C)CC4)c(C)o2)c1 | 19.2% [at 0.68 µM] |
| O=C(CC1CCCCC1)Nc1ccc(-c2nc(-c3ccccc3)co2)cc1 | 19.4% |
| Cc1ccc(NC(=O)Nc2ccc(-c3nc(-c4ccccc4)co3)cc2)cc1F | 16.5% [at 0.16 µM] |
| O=C(Cn1c(=O)c(S(=O)(=O)c2ccccc2)cc2ccccc21)NCc1ccccc1Cl | -23.2% [at 0.16 µM] |
| CCOC(=O)CNC(=O)Nc1ccc(-c2nc(-c3cc(C)ccc3C)co2)cc1 | 5.17% [at 0.68 µM] |
| Cc1ccc(CN2CCC3(CC2)N=C(c2ccc(C)cc2)C(=O)N3)cc1 | 12.6% [at 2.6 µM] |
| Cc1ccc(-c2coc(-c3ccc(NC(=O)C(C)(C)C)cc3)n2)cc1 | 29.4% [at 10 µM] |
| CCS(=O)(=O)N1[C@H](CO)[C@@H](c2ccc(C#Cc3ccccc3F)cc2)[C@@H]1C#N | 8.21% [at 10 µM] |
| COc1cccc(CC(=O)Nc2ccc(-c3nc(-c4ccc(C)cc4)co3)cc2)c1 | 20.4% |
| COCCCN1CCc2nc(SCc3nc(-c4ccccc4OC)oc3C)[nH]c(=O)c2C1 | 25.6% [at 10 µM] |
| COc1ccc(C(=O)Nc2ccc(-c3nc(-c4ccccc4)co3)cc2)cc1OC | 14.3% [at 0.16 µM] |
| COC(=O)C1CC23C=CNC4CCC5(c6ccccc6NC15C2C)C43 (stereo not drawn) | 26.5% [at 10 µM] |
